# Data taken from paper PMC7862700, “An all-to-all approach to the identification of sequence-specific readers for epigenetic DNA modifications on cytosine”.
# Columns and labels:
# Assay in all cases: DAPPL (digital affinity profiling via proximity ligation, sequencing); 10 mM Tris-HCl pH 7.5, 50 mM NaCl, 1 mM DTT, 4% glycerol, room temperature, 30 min; GST-TFs on glutathione beads, 16-mer random dsDNA library, 0.1% formaldehyde crosslink after washing; high values mean tight binding
# FLI1 = target: T1, FLI1 (Homo sapiens, UniProt Q01543 1-452); settings: protein: recombinant; tags: N-terminal GST; dsDNA, one strand shown
# T1 sequence: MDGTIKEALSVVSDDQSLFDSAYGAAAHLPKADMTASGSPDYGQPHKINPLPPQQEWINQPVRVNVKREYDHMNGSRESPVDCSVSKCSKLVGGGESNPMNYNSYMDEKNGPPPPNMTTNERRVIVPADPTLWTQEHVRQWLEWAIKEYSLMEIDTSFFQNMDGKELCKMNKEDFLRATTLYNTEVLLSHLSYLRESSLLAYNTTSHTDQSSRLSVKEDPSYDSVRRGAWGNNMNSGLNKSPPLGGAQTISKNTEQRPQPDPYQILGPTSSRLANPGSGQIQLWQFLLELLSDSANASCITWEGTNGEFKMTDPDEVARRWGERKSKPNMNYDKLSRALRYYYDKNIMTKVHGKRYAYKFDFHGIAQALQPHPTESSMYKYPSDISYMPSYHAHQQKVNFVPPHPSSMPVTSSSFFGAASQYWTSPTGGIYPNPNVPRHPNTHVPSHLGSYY
# Procedure, shortened: (§1)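 Pools of DNA-barcoded human transcription factors, expressed in yeast as GST fusions on glutathione beads and combined with a tag-only sample, were incubated with 200 nmole of a 16-mer random double-stranded DNA library. Incubation took 30 min at room temperature in Tris/NaCl/DTT/glycerol buffer and was followed by washing, 0.1% formaldehyde crosslinking, proximity ligation (BsaI/T4 ligase, 1 h, 37 °C), PCR amplification and sequencing on an Illumina NextSeq500. Binding signal is the ratio of a hexamer's read frequency for a factor to its frequency for the tag-only sample.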
# ELK1 = target: T2, ELK1 (Homo sapiens, UniProt P19419 1-428); settings: protein: recombinant; tags: N-terminal GST; dsDNA, one strand shown
# T2 sequence: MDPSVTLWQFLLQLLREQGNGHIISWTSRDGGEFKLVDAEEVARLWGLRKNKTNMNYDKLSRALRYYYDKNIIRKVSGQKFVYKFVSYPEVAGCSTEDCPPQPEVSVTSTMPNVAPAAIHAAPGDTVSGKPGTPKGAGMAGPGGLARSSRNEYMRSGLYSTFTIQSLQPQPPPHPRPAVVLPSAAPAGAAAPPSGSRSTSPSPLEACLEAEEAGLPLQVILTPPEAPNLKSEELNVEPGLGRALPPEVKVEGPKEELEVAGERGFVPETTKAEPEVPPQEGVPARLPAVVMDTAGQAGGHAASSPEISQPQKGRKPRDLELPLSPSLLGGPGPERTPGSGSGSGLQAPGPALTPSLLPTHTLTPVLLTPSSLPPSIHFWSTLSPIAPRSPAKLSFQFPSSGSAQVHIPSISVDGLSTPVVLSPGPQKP
# Procedure, shortened: as §1
# GABPA = target: T3, GABPA (Homo sapiens, UniProt Q06546 1-454); settings: protein: recombinant; tags: N-terminal GST; dsDNA, one strand shown
# T3 sequence: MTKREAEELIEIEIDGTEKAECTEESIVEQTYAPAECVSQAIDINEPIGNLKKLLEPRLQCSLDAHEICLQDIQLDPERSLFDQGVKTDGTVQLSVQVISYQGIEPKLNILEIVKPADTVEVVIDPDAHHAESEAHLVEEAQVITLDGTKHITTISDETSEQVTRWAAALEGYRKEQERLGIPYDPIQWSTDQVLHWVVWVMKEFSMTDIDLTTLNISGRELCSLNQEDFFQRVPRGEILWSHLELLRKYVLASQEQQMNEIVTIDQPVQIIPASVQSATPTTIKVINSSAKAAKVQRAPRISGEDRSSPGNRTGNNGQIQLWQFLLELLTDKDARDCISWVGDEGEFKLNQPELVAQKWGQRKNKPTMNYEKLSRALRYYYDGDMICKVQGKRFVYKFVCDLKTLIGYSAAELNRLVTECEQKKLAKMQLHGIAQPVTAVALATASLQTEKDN
# Procedure, shortened: as §1
# ERG = target: T4, ERG (Homo sapiens, UniProt P11308 1-479); settings: protein: recombinant; tags: N-terminal GST; dsDNA, one strand shown
# T4 sequence: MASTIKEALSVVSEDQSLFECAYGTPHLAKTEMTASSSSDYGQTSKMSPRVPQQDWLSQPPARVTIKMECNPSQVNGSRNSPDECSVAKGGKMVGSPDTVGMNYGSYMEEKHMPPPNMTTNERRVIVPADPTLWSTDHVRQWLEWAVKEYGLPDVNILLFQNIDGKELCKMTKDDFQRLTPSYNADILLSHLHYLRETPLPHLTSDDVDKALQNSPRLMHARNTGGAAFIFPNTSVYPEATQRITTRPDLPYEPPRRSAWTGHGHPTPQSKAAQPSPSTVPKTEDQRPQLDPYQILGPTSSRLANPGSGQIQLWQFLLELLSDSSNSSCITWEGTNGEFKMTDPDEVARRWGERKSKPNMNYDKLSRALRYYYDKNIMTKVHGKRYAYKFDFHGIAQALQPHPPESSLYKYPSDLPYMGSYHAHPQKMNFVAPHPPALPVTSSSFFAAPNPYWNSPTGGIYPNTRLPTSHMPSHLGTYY
# Procedure, shortened: as §1
# ELF1 = ELF1 (Homo sapiens, UniProt P32519 1-619); settings: protein: recombinant; tags: N-terminal GST; dsDNA, one strand shown
# Procedure, shortened: as §1
# EHF = target: T5, EHF (Homo sapiens, UniProt Q9NZC4 1-300); settings: protein: recombinant; tags: N-terminal GST; dsDNA, one strand shown
# T5 sequence: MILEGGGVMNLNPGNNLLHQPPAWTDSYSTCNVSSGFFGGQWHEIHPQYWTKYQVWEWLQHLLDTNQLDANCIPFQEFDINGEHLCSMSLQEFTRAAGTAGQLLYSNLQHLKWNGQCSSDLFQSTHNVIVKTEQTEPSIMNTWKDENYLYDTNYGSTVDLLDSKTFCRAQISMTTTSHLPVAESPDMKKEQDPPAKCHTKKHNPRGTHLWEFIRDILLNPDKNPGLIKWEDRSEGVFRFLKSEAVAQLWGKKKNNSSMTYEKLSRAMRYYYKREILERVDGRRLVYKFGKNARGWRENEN
# Procedure, shortened: as §1
# SPI1 = SPI1 (Homo sapiens, UniProt P17947 1-270); settings: protein: recombinant; tags: N-terminal GST; dsDNA, one strand shown
# Procedure, shortened: as §1
# SPIB = SPIB (Homo sapiens, UniProt Q01892 1-262); settings: protein: recombinant; tags: N-terminal GST; dsDNA, one strand shown
# Procedure, shortened: as §1
# ELK3 = target: T6, ELK3 (Homo sapiens, UniProt P41970 1-407); settings: protein: recombinant; tags: N-terminal GST; dsDNA, one strand shown
# T6 sequence: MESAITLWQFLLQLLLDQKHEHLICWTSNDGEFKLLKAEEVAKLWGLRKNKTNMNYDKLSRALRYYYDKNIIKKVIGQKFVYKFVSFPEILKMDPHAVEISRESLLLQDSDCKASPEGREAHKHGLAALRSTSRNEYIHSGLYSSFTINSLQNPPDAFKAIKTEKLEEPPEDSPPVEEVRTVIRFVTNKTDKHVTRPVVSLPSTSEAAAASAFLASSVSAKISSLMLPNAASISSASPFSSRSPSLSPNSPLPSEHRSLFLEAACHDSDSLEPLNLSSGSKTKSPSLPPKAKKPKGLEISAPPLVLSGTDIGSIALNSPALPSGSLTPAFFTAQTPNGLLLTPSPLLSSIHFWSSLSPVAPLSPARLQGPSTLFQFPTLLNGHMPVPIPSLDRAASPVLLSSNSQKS
# Procedure, shortened: as §1
# FEV = target: T7, FEV (Homo sapiens, UniProt Q99581 1-238); settings: protein: recombinant; tags: N-terminal GST; dsDNA, one strand shown
# T7 sequence: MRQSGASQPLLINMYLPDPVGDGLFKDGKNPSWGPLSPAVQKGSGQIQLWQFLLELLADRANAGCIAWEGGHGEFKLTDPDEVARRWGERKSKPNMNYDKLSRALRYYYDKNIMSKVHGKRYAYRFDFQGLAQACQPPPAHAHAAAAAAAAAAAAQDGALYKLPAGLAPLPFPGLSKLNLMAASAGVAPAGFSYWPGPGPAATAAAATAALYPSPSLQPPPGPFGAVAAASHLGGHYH
# Procedure, shortened: as §1
# ETV5 = ETV5 (Homo sapiens, UniProt P41161 1-510); settings: protein: recombinant; tags: N-terminal GST; dsDNA, one strand shown
# Procedure, shortened: as §1
# HSF1 = HSF1 (Homo sapiens, UniProt Q00613 1-529); settings: protein: recombinant; tags: N-terminal GST; chain copies: 3; dsDNA, one strand shown
# Procedure, shortened: as §1
# SPIC = target: T8, SPIC (Homo sapiens, UniProt Q8N5J4 1-248); settings: protein: recombinant; tags: N-terminal GST; dsDNA, one strand shown
# T8 sequence: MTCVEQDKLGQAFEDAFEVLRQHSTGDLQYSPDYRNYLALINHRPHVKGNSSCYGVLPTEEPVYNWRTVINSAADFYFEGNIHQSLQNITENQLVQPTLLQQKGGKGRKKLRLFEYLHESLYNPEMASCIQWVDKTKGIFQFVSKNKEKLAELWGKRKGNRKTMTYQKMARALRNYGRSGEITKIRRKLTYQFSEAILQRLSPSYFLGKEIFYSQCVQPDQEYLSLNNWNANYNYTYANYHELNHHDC
# Procedure, shortened: as §1
# ELF4 = ELF4 (Homo sapiens, UniProt Q99607 1-663); settings: protein: recombinant; tags: N-terminal GST; dsDNA, one strand shown
# Procedure, shortened: as §1
# ELK4 = target: T9, ELK4 (Homo sapiens, UniProt P28324-2 1-405); settings: protein: recombinant; tags: N-terminal GST; dsDNA, one strand shown
# T9 sequence: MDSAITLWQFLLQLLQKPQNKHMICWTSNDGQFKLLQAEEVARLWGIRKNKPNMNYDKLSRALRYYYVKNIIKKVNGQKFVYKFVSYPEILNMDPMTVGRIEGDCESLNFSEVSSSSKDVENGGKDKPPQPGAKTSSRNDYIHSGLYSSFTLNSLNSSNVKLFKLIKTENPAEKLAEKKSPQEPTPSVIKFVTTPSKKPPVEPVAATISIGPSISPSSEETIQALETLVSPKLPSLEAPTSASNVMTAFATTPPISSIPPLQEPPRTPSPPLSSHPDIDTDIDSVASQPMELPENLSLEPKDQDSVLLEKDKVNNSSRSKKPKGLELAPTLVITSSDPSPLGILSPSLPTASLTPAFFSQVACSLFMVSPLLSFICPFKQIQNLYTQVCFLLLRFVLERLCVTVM
# Procedure, shortened: as §1
# ETV2 = target: T10, ETV2 (Homo sapiens, UniProt O00321 1-342); settings: protein: recombinant; tags: N-terminal GST; dsDNA, one strand shown
# T10 sequence: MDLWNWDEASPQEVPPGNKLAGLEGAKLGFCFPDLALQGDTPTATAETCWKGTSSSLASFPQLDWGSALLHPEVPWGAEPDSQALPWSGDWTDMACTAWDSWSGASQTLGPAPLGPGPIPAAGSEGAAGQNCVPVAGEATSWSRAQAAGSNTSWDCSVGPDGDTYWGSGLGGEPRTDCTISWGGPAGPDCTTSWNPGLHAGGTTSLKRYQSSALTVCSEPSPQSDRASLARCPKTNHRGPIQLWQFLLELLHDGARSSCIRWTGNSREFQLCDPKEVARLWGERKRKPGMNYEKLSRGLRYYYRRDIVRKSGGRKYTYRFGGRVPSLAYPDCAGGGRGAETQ
# Procedure, shortened: as §1
# ELF3 = target: T11, ELF3 (Homo sapiens, UniProt P78545 1-371); settings: protein: recombinant; tags: N-terminal GST; dsDNA, one strand shown
# T11 sequence: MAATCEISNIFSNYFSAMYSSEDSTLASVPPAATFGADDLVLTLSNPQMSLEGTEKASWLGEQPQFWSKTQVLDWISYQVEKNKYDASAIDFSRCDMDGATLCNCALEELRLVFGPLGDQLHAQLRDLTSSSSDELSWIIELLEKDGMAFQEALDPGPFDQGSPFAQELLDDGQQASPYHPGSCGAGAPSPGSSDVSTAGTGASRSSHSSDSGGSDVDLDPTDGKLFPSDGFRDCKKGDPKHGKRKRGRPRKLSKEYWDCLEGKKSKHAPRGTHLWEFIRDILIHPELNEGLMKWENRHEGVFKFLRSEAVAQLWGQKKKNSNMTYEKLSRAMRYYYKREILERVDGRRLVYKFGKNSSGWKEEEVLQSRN
# Procedure, shortened: as §1
# CRX = CRX (Homo sapiens, UniProt O43186 1-299); settings: protein: recombinant; tags: N-terminal GST; dsDNA, one strand shown
# Procedure, shortened: as §1
# ETV1 = ETV1 (Homo sapiens, UniProt P50549 1-477); settings: protein: recombinant; tags: N-terminal GST; dsDNA, one strand shown
# Procedure, shortened: as §1
# Chain of CRX (O43186 whole entry): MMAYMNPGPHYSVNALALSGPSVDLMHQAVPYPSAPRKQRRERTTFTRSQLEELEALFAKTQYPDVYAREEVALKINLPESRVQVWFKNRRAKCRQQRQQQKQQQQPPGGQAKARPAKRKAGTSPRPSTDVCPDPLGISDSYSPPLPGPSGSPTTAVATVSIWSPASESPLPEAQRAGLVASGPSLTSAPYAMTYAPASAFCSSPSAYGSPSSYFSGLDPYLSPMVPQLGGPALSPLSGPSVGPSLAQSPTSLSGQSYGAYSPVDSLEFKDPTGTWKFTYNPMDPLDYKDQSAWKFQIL
# Chain of HSF1 (Q00613 whole entry): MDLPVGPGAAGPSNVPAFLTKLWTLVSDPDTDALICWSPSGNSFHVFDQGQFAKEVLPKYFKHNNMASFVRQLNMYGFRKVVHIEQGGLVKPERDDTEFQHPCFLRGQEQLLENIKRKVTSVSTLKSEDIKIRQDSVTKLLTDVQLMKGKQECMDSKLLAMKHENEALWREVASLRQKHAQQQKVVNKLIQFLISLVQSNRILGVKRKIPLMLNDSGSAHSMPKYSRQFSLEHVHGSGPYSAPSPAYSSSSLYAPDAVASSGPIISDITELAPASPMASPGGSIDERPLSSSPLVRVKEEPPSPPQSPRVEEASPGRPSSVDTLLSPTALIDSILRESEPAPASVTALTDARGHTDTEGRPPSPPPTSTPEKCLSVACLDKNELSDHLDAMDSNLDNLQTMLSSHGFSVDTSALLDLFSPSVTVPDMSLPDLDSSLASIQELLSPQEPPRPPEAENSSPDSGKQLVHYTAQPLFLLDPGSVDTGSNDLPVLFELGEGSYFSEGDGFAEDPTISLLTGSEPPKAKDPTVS
# Chain of ELF1 (P32519 whole entry): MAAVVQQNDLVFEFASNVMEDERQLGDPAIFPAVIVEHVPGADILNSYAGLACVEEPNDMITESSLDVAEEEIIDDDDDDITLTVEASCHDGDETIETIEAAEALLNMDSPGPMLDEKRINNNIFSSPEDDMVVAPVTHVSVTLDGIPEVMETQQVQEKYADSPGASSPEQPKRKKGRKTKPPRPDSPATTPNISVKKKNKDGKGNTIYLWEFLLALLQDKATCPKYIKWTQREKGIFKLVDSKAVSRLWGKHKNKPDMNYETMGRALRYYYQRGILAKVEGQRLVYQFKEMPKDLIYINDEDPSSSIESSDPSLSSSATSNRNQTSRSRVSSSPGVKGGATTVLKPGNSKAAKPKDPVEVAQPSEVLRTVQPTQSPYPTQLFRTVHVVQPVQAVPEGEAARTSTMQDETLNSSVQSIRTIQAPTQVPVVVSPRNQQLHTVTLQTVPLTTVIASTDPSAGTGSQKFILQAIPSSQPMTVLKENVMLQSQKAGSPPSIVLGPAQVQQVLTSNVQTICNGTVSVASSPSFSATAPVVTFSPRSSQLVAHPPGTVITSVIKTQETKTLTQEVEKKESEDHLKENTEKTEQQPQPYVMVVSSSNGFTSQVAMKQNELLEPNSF
# Chain of ELF4 (Q99607 whole entry): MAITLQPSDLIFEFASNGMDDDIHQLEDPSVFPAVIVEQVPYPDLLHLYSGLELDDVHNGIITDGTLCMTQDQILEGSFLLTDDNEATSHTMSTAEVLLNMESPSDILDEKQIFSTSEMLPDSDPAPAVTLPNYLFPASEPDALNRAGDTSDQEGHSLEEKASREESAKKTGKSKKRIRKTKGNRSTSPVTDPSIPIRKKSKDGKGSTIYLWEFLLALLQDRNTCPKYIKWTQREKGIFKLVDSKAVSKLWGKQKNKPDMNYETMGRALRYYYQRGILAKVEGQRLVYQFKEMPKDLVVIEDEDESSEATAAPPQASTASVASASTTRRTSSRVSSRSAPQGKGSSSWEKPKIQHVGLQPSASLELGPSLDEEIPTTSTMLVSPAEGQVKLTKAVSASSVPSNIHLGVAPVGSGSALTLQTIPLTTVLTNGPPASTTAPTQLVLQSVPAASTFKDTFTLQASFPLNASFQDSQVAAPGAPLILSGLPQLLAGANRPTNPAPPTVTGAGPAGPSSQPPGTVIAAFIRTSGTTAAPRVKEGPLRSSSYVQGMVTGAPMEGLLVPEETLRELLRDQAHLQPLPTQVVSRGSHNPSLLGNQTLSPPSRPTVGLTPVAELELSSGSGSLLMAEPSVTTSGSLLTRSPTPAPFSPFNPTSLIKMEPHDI
# Chain of SPIB (Q01892 whole entry): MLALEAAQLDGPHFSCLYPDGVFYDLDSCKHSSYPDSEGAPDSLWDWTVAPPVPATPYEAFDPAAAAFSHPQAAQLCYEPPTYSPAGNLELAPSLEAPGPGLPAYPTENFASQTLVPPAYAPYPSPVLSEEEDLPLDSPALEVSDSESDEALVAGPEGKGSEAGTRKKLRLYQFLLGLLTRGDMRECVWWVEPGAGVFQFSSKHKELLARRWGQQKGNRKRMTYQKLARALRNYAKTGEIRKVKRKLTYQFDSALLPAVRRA
# Chain of ETV5 (P41161 whole entry): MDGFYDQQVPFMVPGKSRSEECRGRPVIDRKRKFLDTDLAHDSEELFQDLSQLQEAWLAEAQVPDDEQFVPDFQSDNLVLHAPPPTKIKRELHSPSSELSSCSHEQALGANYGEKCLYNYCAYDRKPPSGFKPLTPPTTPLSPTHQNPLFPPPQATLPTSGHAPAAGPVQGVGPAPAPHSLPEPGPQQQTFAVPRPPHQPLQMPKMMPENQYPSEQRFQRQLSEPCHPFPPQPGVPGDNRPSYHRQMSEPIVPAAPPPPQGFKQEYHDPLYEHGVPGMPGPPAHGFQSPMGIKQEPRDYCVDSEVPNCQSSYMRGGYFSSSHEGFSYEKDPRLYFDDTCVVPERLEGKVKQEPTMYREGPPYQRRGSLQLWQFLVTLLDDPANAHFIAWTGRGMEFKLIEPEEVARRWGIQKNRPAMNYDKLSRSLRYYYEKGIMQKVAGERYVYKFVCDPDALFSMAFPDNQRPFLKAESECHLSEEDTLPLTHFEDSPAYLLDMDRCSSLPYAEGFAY
# Chain of ETV1 (P50549 whole entry): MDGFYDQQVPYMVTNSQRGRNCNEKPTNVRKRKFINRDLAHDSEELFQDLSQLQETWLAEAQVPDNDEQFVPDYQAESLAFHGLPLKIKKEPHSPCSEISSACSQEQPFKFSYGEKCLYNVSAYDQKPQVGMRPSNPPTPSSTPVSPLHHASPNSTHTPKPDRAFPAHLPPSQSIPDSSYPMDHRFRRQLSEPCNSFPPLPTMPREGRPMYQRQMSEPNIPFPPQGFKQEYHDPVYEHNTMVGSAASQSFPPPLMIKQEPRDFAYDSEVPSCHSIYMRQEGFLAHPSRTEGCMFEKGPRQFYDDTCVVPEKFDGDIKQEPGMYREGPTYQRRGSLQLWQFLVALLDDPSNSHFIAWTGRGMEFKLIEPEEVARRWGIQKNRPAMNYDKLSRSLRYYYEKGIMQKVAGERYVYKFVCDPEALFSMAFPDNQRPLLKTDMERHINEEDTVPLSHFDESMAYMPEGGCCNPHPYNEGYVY
sequence,measurement,setting,value
TCGTCT,binding signal,FLI1,"1.52 fold enrichment (6-mer frequency, TF over GST control)"
same,binding signal,ELK1,"1.34 fold enrichment (6-mer frequency, TF over GST control)"
same,binding signal,GABPA,"1.43 fold enrichment (6-mer frequency, TF over GST control)"
same,binding signal,ERG,"1.34 fold enrichment (6-mer frequency, TF over GST control)"
same,binding signal,ELF1,"1.4 fold enrichment (6-mer frequency, TF over GST control)"
same,binding signal,EHF,"1.38 fold enrichment (6-mer frequency, TF over GST control)"
same,binding signal,SPI1,"1.26 fold enrichment (6-mer frequency, TF over GST control)"
same,binding signal,SPIB,"1.42 fold enrichment (6-mer frequency, TF over GST control)"
same,binding signal,ELK3,"1.23 fold enrichment (6-mer frequency, TF over GST control)"
same,binding signal,FEV,"1.3 fold enrichment (6-mer frequency, TF over GST control)"
same,binding signal,ETV5,"1.33 fold enrichment (6-mer frequency, TF over GST control)"
same,binding signal,HSF1,"1.46 fold enrichment (6-mer frequency, TF over GST control)"
same,binding signal,SPIC,"1.27 fold enrichment (6-mer frequency, TF over GST control)"
same,binding signal,ELF4,"1.35 fold enrichment (6-mer frequency, TF over GST control)"
same,binding signal,ELK4,"1.32 fold enrichment (6-mer frequency, TF over GST control)"
same,binding signal,ETV2,"1.36 fold enrichment (6-mer frequency, TF over GST control)"
same,binding signal,ELF3,"1.52 fold enrichment (6-mer frequency, TF over GST control)"
same,binding signal,CRX,"1.37 fold enrichment (6-mer frequency, TF over GST control)"
same,binding signal,ETV1,"1.41 fold enrichment (6-mer frequency, TF over GST control)"
